The record followed here is article PMC12864922, “TDP-43 directly inhibits mRNA accumulation in neurites through modulation of mRNA stability”.

In all, about 9,900 sequences were measured (“r (bound/input frequency ratio)”: median about 0.7, highest 2% from about 6.5 on). What follows is part of a selection rich in the highest values, with near analogues and random picks from the rest.

First the molecules themselves.
B1: ENSMUSG00000042529.155|Kcnj12|40:44 (ssRNA)
RNA: GGGAGUUCUACAGUCCGACGAUCGCUUCGAUAUCCGCAUGCUAAGAGUGGGUGCUUCUUAGAAAAGGACACUCAGGAAAUUACAUACGGGUCUGGGUCCCACAUCCCCAGGAAGUGGGUCAGCCCCACGUCCCCCGCUGGACUCACAGCUUGAGUUGUGCCUUAGAGACUCUGGUUGUCUGGCUUCCGUCAUUUCUGGUUUUCUCAGACUUGUUUAAUCUUUCCCUACUGCCCUAAGUCCACUCAUGAAGCUCCCCAGGCCCUUCUGAGAUUGCAGAGGCUGCUUGCUCAUAGCCAUGACCCUCUCUUGCGGUCGCACUAGUGUGGAAUUCUCGGGUGUCAAGG
B2: ENSMUSG00000031028.502|Tub (ssRNA)
RNA: GGGAGUUCUACAGUCCGACGAUCGCUUCGAUAUCCGCAUGCUACAAGUAAGGUGUGUGCCUCUGGGAAGACAGGAGUCGGAAGCCAAGGUGUGUGGCAACAGUCUGGAAGAGAGCUUUUGGUAAUCAUACCGUCUUCAGUGACAAGGCAACAAUGCUGUAAAGUGGGUUUGUUUGGUUUUGUUUUUUCUUUCUCUUUUAUGGAAAUGGCAGGUCUAUUUGCCUCAAACGUUAUGUAGAAGUAGUUCUAAGUUUAACAAGCAAUAGAGAUGACUGCUUAGCUAGGAUCUGCAGGGAGCUCUGCUCUCUUGCGGUCGCACUAGUGUGGAAUUCUCGGGUGUCAAGG
B3: ENSMUSG00000042529.125|Kcnj12|220:224 (ssRNA)
RNA: GGGAGUUCUACAGUCCGACGAUCGCUUCGAUAUCCGCAUGCUAGUGGGGCCCACUAGGGUGAAUCUGGCUUGCUCUUCUGUUUGAUGUUGUUGUACCUCAGCUGCCUCAGGGCUGGGUUUAGACACCCCUUCCCCCACCCCCACUCCGUACUCCCUGUUGUGCUUCCCUUCCUAUUUAGUCCCAGGUCUCCACCCCUUGCAGCGAGGGGGCAUAGGAAACACCAGAGUGGGUGCUUCUUAGAAAAGGACACUCAGGAAAUUACAUACGGGUCUGGGUCCCACAUCCCCAGGAAGUGGGUCAGCCUCUUGCGGUCGCACUAGUGUGGAAUUCUCGGGUGUCAAGG
B4: ENSMUSG00000031028.204|Tub|197:201;203:208 (ssRNA)
RNA: GGGAGUUCUACAGUCCGACGAUCGCUUCGAUAUCCGCAUGCUACUCUUCCCAGUUCCAGAGAUGAAACCCCUCCGAGUUAAUGUAUAAGGUUGGAAACCUUUCAGUAGGGAAUCAGGCAGUUCCCUGUUGAAAGUUGUCUGAGUUUUUGCACACCAUUCUGAUCUGAUGUGGCCUGUGCCUGGCUCCUCUAUGAGGACUUCGAGCUGUGCACAGACCUUAGCAGGACCACUGCACACUUACACACACACACACAGGCAGCCCAAGGGUUCUGGGGCUGGGCUUGGACACGCCCUCCAUUGGGACUCUUGCGGUCGCACUAGUGUGGAAUUCUCGGGUGUCAAGG

TDP-43, sequence (Q13148 whole entry): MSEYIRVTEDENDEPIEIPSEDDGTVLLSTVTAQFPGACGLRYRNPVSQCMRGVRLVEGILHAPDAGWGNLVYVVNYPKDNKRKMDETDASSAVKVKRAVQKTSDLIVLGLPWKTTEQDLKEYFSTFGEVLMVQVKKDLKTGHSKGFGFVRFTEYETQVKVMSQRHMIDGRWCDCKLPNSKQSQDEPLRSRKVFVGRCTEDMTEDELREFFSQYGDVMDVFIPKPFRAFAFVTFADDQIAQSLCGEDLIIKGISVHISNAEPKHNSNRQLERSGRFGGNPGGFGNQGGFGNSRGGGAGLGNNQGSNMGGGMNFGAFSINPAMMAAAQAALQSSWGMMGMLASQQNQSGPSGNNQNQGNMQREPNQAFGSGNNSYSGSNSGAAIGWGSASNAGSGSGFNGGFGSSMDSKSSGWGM

The assay has as its target TDP-43 (Homo sapiens, UniProt Q13148 1-414). Nature of the assay: RNA Bind-n-Seq with designed 260-mer pool; 25 mM Tris-HCl, 150 mM KCl, 3 mM MgCl2, BSA (printed 500 mg/mL), 20 units/mL SUPERase IN; pH not stated; 500 nM RNA pool, 1 h, 4 C; TDP-43 5, 50, 500 nM; high values mean tight binding. The note with it: protein: recombinant; tags: SBP (GST cleaved off with PreScission; pGEX-GST-SBP). In outline: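 An in vitro-transcribed pool of 260-nt 3′ UTR oligos (500 nM) was incubated for 1 h at 4 °C with recombinant SBP-tagged TDP-43 at 5, 50 or 500 nM held on streptavidin beads. The buffer contained 25 mM Tris-HCl, 150 mM KCl, 3 mM MgCl2, BSA and SUPERase IN. Biotin-eluted bound RNA was sequenced, and binding, R, is each oligo's normalized read abundance in the bound sample over that in input.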
Turning to B1, the binding signal is 0.524 R (bound/input frequency ratio). For B2, the binding signal is 0.806 R (bound/input frequency ratio). The result for B3 reads 0.802 R (bound/input frequency ratio). In the case of B4, the binding signal is 1.16 R (bound/input frequency ratio).
